# Data from ChEMBL document CHEMBL4296182, “CO-ADD screening of NIH NCI Diversity Set V”.
# For part of these data: Potency and affinity values are given separately.
# Columns and labels:
# Staphylococcus aureus = experiment: Antibacterial activity against Staphylococcus aureus MRSA ATCC 43300 (CO-ADD:GP_020); MIC in CAMBH media using NBS plates, by Resazurin F(560/590); assay type: functional; conditions: Concentration 20 uM, ASSAY_TEST Inhibition of Bacterial Growth, detection method Resazurin, Fluorescence (ex560/em590), MEDIA CAMHB, plate type 384well, CORNING #3640, time 18 hr
# Acinetobacter baumannii = experiment: Antibacterial activity against Acinetobacter baumannii ATCC 19606 (CO-ADD:GN_034); MIC in CAMBH media using NBS plates, by Resazurin F(560/590); assay type: functional; conditions: Concentration 20 uM, ASSAY_TEST Inhibition of Bacterial Growth, detection method Resazurin, Fluorescence (ex560/em590), MEDIA CAMHB, plate type 384well, CORNING #3640, time 18 hr
# Escherichia coli = experiment: Antibacterial activity against Escherichia coli ATCC 25922 (CO-ADD:GN_001); MIC in CAMBH media using NBS plates, by Resazurin F(560/590); assay type: functional; conditions: Concentration 20 uM, ASSAY_TEST Inhibition of Bacterial Growth, detection method Resazurin, Fluorescence (ex560/em590), MEDIA CAMHB, plate type 384well, CORNING #3640, time 18 hr
# Klebsiella pneumoniae = conditions: Concentration 20 uM; ASSAY_TEST Inhibition of Bacterial Growth; detection method Absorption (OD600); MEDIA CAMHB; plate type 384well; NBS; CORNING #3640; time 18 hr
# Candida albicans = conditions: 20 µM
# Cryptococcus neoformans = conditions: Concentration 20 uM; ASSAY_TEST Inhibition of Fungal Growth; detection method Resazurin; Absorption (OD600-OD570); plate type 384well; NBS; CORNING #3640
Structure (SMILES),Inhibition (Staphylococcus aureus),Inhibition (Acinetobacter baumannii),Inhibition (Escherichia coli),Inhibition (Klebsiella pneumoniae),Inhibition (Candida albicans),Inhibition (Cryptococcus neoformans)
Clc1ccc2nc3ccccc3cc2c1,16.29%,9.09%,4.02%,9.96%,5.41%,-4.77%
O=C(O)c1cc(Cl)nnc1O,15.87%,-4.6%,13.02%,-7.82%,-1.79%,-6.94%
C[C@]12CC[C@H](O)CC1=CC[C@@H]1[C@@H]2CC[C@]2(C)c3n[nH]cc3C[C@@H]12,17.35%,7.15%,13.22%,4.71%,-0.24%,-13.74%
[O-][n+]1nc2ccccc2c2ccccc21,3.86%,-1.94%,-9.04%,13.55%,6.35%,8.25%
c1ccc2c(c1)Nc1cc3ccccc3cc1S2,1.39%,-1.02%,3.79%,5.14%,-0.01%,-3.36%
CC(=O)[C@H]1CC[C@H]2[C@@H]3CCC4=CC(=O)C=C[C@]4(C)[C@H]3C(=O)C[C@]12C,11.15%,-7.04%,-4.55%,23.74%,4.8%,-6.32%
CN(C)c1ccc(/N=N\c2cccc3ccoc23)cc1,-15.18%,-4.75%,-16.41%,-3.95%,3.86%,-4.24%
COc1ccc(C(=S)N2CCN(c3cccc(Cl)c3)CC2)cc1,13.14%,2%,3.07%,17.03%,9.51%,-10.07%
O=C(CN1CCOCC1)N1CCOCC1,15.46%,-15.04%,7.84%,3.48%,-1.35%,-8.59%
COc1ccc(CN2CCOC2=O)cc1OC,2.93%,-8.7%,2.98%,20.13%,-0.97%,-5.16%
Cl/N=C1/C=CC=C/C1=N/Cl,-18.23%,-7.09%,4.05%,-1.59%,-1.15%,-1.81%
Cc1cc(NC(=O)c2ccccc2)nc(C)n1,8.84%,-8.03%,12.79%,3.38%,0.88%,-15.88%
Cc1c(Cl)cccc1NC(=O)CC1Sc2ccccc2NC1=O (stereo not given),7.76%,13.12%,-17.77%,3.05%,8.03%,45.43%
Oc1ccc(Cc2ccccc2Cl)c(O)c1,14.48%,-16.11%,10.23%,8.44%,-1.58%,-12.35%
CCOC(=O)c1c(N=C(S)NC)sc2c1CCCC2,-2.15%,0.51%,7.45%,1.7%,6.72%,-11.99%
O=[N+]([O-])C1C(c2ccccc2)C12c1ccccc1-c1ccccc12 (stereo not given),1.75%,-9.94%,13.79%,-4%,-1.91%,-10.55%
CC(=O)NCCCOc1ccc([N+](=O)[O-])cc1Cl,3.67%,-1.89%,11.85%,3.56%,0.9%,-4.3%
Cc1c(NC(=O)Nc2c(Cl)cccc2Cl)c(=O)n(-c2ccccc2)n1C,9.25%,9.07%,6.32%,8.26%,-0.35%,-0.01%
c1cc(-n2nnc3cnccc32)ccn1,13.16%,-18.41%,12.03%,-0.91%,-1.34%,-8.76%
Nc1ccccc1SC1CC(=O)N(c2ccc(Cl)c(Cl)c2)C1=O (stereo not given),1.48%,12.22%,0.8%,8.81%,8.62%,-1.72%
C=CCSc1n[nH]c(-c2cccs2)n1,7.65%,11.99%,1.25%,19.42%,2.69%,-4.46%
S=C(Sc1ccc(Cl)cc1)Sc1ccc(Cl)cc1,-6.64%,10.03%,10.65%,7.47%,2.15%,-8.72%
Cn1c(=O)c2c(nc(N3CCCCC3)n2C)n(C)c1=O,9.93%,4.85%,2.17%,8.3%,4.05%,-7.82%
CSc1nc(O)cc(Cl)n1,-1.6%,-4.84%,7.44%,11.43%,2.04%,-0.01%
c1ccc2c(c1)Nc1ccncc1S2,6.69%,-7.03%,3.1%,3.6%,2.27%,-9.93%
